# This is part of a sample that, as a whole, favours compounds with a hit. Of some 83,000 tested, about 20% had one in any assay.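 Testing used 96-well plates and a 48-hour single-concentration exposure. Example: -40 means 40% of the starting cells died.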 Unmarked numbers belong to inactive results. Calls of active or inactive are those of the source. How the source made its calls: active means growth percent below 10; inactive means the rest.
# Legend:
# Test in all cases: NCI-60 one-dose screen, 48 h (100 = growth as untreated, 0 = no growth, -100 = all killed)
# NCI-H460 lung = settings: 10 µM unless noted
# A549/ATCC NSCLC = settings: 10 µM unless noted
# 786-0 renal = settings: 10 µM unless noted
# COLO 205 colon = settings: 10 µM
# K-562 leukemia = settings: 10 µM unless noted
# MALME-3M melanoma = settings: 10 µM unless noted
# RXF 393 renal = settings: 10 µM unless noted
# SF-295 CNS = settings: 10 µM unless noted
# UACC-257 melanoma = settings: 10 µM unless noted
# SK-MEL-5 melanoma = settings: 10 µM unless noted
# LOX IMVI melanoma = settings: 10 µM unless noted
# SK-MEL-2 melanoma = settings: 10 µM unless noted
# UO-31 renal = settings: 10 µM unless noted
# CAKI-1 renal = settings: 10 µM unless noted
# A498 renal = settings: 10 µM unless noted
# HL-60(TB) leukemia = settings: 10 µM unless noted
# MOLT-4 leukemia = settings: 10 µM
# OVCAR-4 ovarian = settings: 10 µM unless noted
# OVCAR-3 ovarian = settings: 10 µM unless noted
# SW-620 colon = settings: 10 µM unless noted
SMILES,growth (NCI-H460 lung) [%],growth (A549/ATCC NSCLC) [%],growth (786-0 renal) [%],growth (COLO 205 colon) [%],growth (K-562 leukemia) [%],growth (MALME-3M melanoma) [%],growth (RXF 393 renal) [%],growth (SF-295 CNS),growth (UACC-257 melanoma) [%],growth (SK-MEL-5 melanoma) [%],growth (LOX IMVI melanoma) [%],growth (SK-MEL-2 melanoma),growth (UO-31 renal) [%],growth (CAKI-1 renal) [%],growth (A498 renal) [%],growth (HL-60(TB) leukemia) [%],growth (MOLT-4 leukemia) [%],growth (OVCAR-4 ovarian) [%],growth (OVCAR-3 ovarian) [%],growth (SW-620 colon) [%]
CC1(C)N=C(N)N=C(N)N1c1ccc(CCCCc2ccc(S(=O)(=O)F)cc2)cc1,12.3,14,25.1,41.9,19.7,52.8,43.2,7.77% (active),39.1,19.3,15.2,56.1%,104,40.8,42.3,21.2,25.3,86.1,33.2,19.4
O=[N+]([O-])c1ccc(F)c([N+](=O)[O-])c1F,106,96,–,115,11.1,96,109,104%,103,103,102,93.7%,78.3,103,93.7,92.2,58,116,103,88.2
CC(C)(NC(=O)c1nn(CCCCCF)c2ccccc12)c1ccccc1,102,76.4,89.3,–,89.8,108,112,101%,77,90.3,96.3,87%,76.3,–,94.8,88.3,71.9,88.5,105,102
CC1(C)CC(=O)CC(C)(C)N1N=O,114,107,109,96.2,111,130,136,111%,104,111,97.1,–,91.5,99.9,106,77.4,101,113,101,–
C[C@]12CC[C@@H]3c4ccc(OC(=O)Cc5ccc(N(CCCl)CCCl)cc5)cc4CC[C@H]3[C@@H]1CC[C@@H]2OC(=O)Cc1ccc(N(CCCl)CCCl)cc1,125,–,110,104,106,113,–,103%,–,87,108,-3.92% (active),82.7,101,121,108,104,111,109,103
CC12CCC(=O)C=C1C(O)CC1C2CCC2(C)C(O)CCC12 (stereo unspecified),102,101,115,112,105,95.9,113,105%,95,98.6,97.2,105%,87.1,102,89.6,101,96.5,104,103,109
N#[N+]c1cnc([O-])[nH]c1=O,107,–,93.9,94.2,76,105,–,105%,75.8,97,85.2,96.7%,39,94.3,85.9,67.4,91,100,–,89
O=S(=O)(O)c1ccc(-c2ccc([As](=O)(O)O)cc2)cc1,–,94.4,103,114,101,101,117,101%,93.6,110,99.8,101%,89.1,–,–,102,101,99.4,107,103

# Source: PubChem BioAssay (NCI)
